Screens as filed in PubChem.
GLS inhibitor – blocks human kidney-isoform glutaminase activity; Potency, µM (doses to about 45.5 µM), inactives show at the top dose activity change, negative = inhibition, actives largely listed as inhibitors; 410,000 compounds, 0.21% hits; AID 624170; GLS enzymatic activity, qHTS titration
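Human kidney-isoform GLS in 45 mM KH2PO4 pH 8.2, 0.02% Tween-20, with compound, started with 1mM L-Glutamine (added stock). Glutamate oxidase/HRP/Amplex red coupled fluorescence read at start and after 30 min at RT.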
PGK inhibitor – blocks T. brucei phosphoglycerate kinase; P07378; PGK/GAPDH coupled, Kinase-Glo luminescence, 60 min; Potency, µM (top dose mostly 57.5 µM), for inactives: at the top dose activity change, negative = inhibition, usual class: inhibitors; 380,000 compounds, 0.043% hits; AID 602233; further: nearly all actives have a fitted effect of over 60% in size
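Luminescent ATP detection (Kinase-Glo Plus) follows a 60-minute room-temperature incubation, with wells lacking PGK as controls. Buffer: 100 mM TEA (pH 7.6), 5 mM MgCl2, 0.01% Tween-20. Coupling enzyme GAPDH (100 nM final) supplies unstable 1,3-BPG in-well.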
Tb PFK block – inhibitors of T. brucei phosphofructokinase; T. brucei PFK, ADP-Glo luminescence; 330,000 compounds, 0.17% hits; O15648; Potency, µM (highest dose often 57.5 µM), without a hit: at the highest dose activity, negative = inhibition, usual class: inhibitors;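 further: 0% = uninhibited 1x PFK enzyme wells and -100% = no-enzyme wells; nearly all actives have a fitted effect of over 60% in size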
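Compounds were pin-transferred as a titration series up to 57 uM into substrate buffer (0.5 mM F6P, 0.1 mM ATP, pH 8.0), then 1.25 nM PFK was added and reactions ran 45 min before ADP-Glo detection.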
Pin1 inh – inhibitors of human Pin1; Q13526; Pin1 FP peptide displacement, HiFluor488, 10 min; Potency, µM (highest dose often 115 µM), for the others: at the highest dose activity, negative = inhibition, usual class: inhibitors; 390,000 compounds, 0.009% hits; AID 504891; active means well fitted inhibition curve with a large enough effect in the polarisation, with a control signal flat, not every such curve was filed as active; inconclusive means small, poorly fitted or top-dose-only effect, or effect the other way, or a change in a side signal; inactive means no such curve, though single readings can be large or run the other way; the % refers to the polarisation
VDR inh – inhibitors of human vitamin D receptor; P11473; Potency, µM, for inactives: max response, negative = inhibition, usual class: inhibitors; AID 504847; 400,000 compounds, 0.93% hits; VDR-SRC2-3 peptide fluorescence polarization, 2 h
Target sequence (P11473 whole entry, looked up): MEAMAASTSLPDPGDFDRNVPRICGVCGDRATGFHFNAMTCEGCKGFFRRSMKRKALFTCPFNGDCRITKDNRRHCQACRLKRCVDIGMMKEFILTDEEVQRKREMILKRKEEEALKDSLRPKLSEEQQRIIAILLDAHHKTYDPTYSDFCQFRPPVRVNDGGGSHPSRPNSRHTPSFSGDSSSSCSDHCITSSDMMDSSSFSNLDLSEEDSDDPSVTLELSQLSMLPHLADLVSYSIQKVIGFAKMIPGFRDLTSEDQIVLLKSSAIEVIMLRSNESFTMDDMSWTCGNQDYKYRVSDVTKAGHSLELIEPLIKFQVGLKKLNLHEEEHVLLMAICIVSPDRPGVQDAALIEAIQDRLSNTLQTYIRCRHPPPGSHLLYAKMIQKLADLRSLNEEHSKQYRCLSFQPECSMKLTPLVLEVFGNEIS
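After 23 nl compound addition and a short centrifugation, plates sat for 2 hours at ambient temperature; polarization of fluorescence then indicated loss of VDR binding to peptide SRC2-3.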
* marks the source's active call; other numbers are inactive results; i = inactive; ? = inconclusive; . = not tested or not shown; ! = not active in a repeat; [ ] = another dose, or the depositor's remark. Only some compounds are listed: those with a hit (about 1.1% of all), similar ones and a draw of the others. Unless noted, the call rests on the fitted dose curve; in most records, active means well fitted curve in the direction sought with a large enough effect; inconclusive means small, poorly fitted or top-dose-only effect, or another doubt; inactive means no such curve, though single readings can be large; an effect the other way counts as inactive or inconclusive. Unless noted, on the % scale 0 is the no-effect control and ±100 the full control effect; potency means the concentration at half of the fitted maximal effect.

SMILES	GLS inhibitor	PGK inhibitor	Tb PFK block	Pin1 inh	VDR inh
CC(OC(=O)CSc1ccc([N+](=O)[O-])cc1)C(=O)NCc1ccccc1 (stereo unspecified)	16%	i	-9%	4%	79µM*
COc1ccc(NC(=O)c2cccc(N3C(=O)c4cccc([N+](=O)[O-])c4C3=O)c2)cc1	5%	0%	-1%	5%	-29%
Clc1cccc(Cc2c(-c3ccco3)nc3ccc(Br)cn23)c1	11µM*	.	.	.	.
CCSC1=NC2(CCN(C(=O)NC3CCCCC3)CC2)N=C1c1ccc(C)c(C)c1	-8%	-3%	.	-1%	8%
COc1ccc(NC(=O)CN(C)C(=O)c2ccccc2Sc2ncnc3sc(C)c(C)c23)cc1	-3%	i	-9%	12%	-1%
CCOC(=O)c1c(NC(=O)/C=C/C(=O)O)sc(C)c1-c1ccc(C(C)(C)C)cc1	-1%	-14%	-6%	.	20µM*
CCOC(=O)/C(=C\c1cn(C)c2ccccc12)[N+](=O)[O-]	?	13%	-7%	5%	50µM*
Cc1ccc2nc(-c3cccc(-c4nc5ccc(C)cc5o4)n3)oc2c1	.	.	.	-5%	50µM*
Cc1cccc(CNC(=O)C2CCN(S(=O)(=O)c3cccc4nonc34)CC2)c1	-4%	i	.	1%	9%
CCC(Sc1nc(C)cc(C)n1)C(=O)NC1=NN=C(c2ccc(C)cc2)CS1 (stereo unspecified)	-2%	-2%	1%[0.46 µM]	-1%	?
CC(C)c1nnc(NC(=O)COc2ccc3c(c2)OCO3)s1	0%	-9%	-1%	6%	-10%
O=[N+]([O-])c1ccc(N2CCN(c3ccccc3Cl)CC2)cn1	-9%	-1%	5%	-15%	0%
CC/C=C\C/C=C\C/C=C\CCCCCCCCCC(=O)O	.	.	.	.	-21%
CCCCCCCCCCCCCCCC(=O)C1=C(O)C(CO)OC1=O (stereo unspecified)	.	.	.	.	14µM*
COC(=O)CN1C(=O)S/C(=C/c2ccc(N3CCCCC3)o2)C1=O	-23%	-4%	-8%	?	32µM*
CCc1ccc(NC(=O)Cn2c(=O)c(CNc3ccccc3)cc3cc(OC)c(OC)cc32)cc1	16µM*	-7%	.	-15%	9%
CCN1CCN(c2ncc3c(n2)CCN(CC(C)C)C3)CC1	24%	9%	.	2%	11%
O=C(NCCN1C(=O)C2C3C=CC(C3)C2C1=O)NCc1ccccc1 (stereo unspecified)	-2%	-1%	0%	5%	89µM*
Cc1cc(N2C(=O)C(O)=C(C(=O)c3cc4ccccc4o3)C2c2ccc([N+](=O)[O-])cc2)no1 (stereo unspecified)	6%	0%	-7%	-11%	-5%
O=c1oc(-c2ccc(O)c(O)c2)cc2cccc(O)c12	?	-6%	6%	?	-5%
CCC(=O)Oc1c(Sc2ccc(Cl)cc2)c(C)nn1-c1ccccc1	-5%	-7%	.	23%	79µM*
S=C1NCC(c2ccccc2)S1 (stereo unspecified)	-2%	0%	.	-4%	3%
Cc1cccc(C)c1NC(=O)CN(C)C(=O)c1ccccc1SCC(=O)N1CCCC1	1%	i	0%	-3%	14%
COCCNc1ncnc2ccc(-c3ccoc3)cc12	.	.	.	.	40µM*
CC(C)c1ccc(N=c2c([N+](=O)[O-])nn(-c3ccc4c(c3)OCCO4)n2O)cc1	11µM*	-4%	-4%	-10%	5%
COc1ccccc1-c1nc(S(=O)(=O)c2ccccc2)c(N2CCC(C)CC2)o1	-17%	i	.	-19%	-21%
